Source: PubChem BioAssay AID1159580 (chemical genetic matrix, 2015)
Several values for one entry are separate records, joined by “and”; a condition that tells them apart may be missing. Identical values can stand only once. Screen size: about 5,500 compounds; about 2,000 (36%) were called active. Roughly 18% stayed inconclusive and do not appear here. Rule as the data show it: active = normalized growth mostly below about 0.91 (no sharp cut-off); inconclusive = no clear call, values can overlap the other calls; inactive = mostly above about 0.92. Some of the results follow.

Assay: chemical genetic growth profiling, strain panel (AID 1159580);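 also: tested at 20 µM; growth read once vehicle control cultures reached saturation at 30 °C; 1 = growth at the plate median or of vehicle wells; lower values mean less growth of the strain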
Conditions: S. cerevisiae deletion strains, growth OD
[1] = locus YPL055C, strain LGE1, active compounds read low

Measured: normalized growth

CO/N=C(\C(=O)N[C@@H]1C(=O)N2C(C(=O)O)=C(COC(C)=O)CS[C@H]12)c1csc(N)n1
inactive: locus YAL021C, strain ccr4, active compounds read low 0.961 | locus YAL026C, strain drs2, active compounds read low 0.983 | locus YAL030W, strain snc1, active compounds read low 0.983 | locus YBL061C, strain skt5, active compounds read low 0.993 | locus YBR009C, strain hhf1, active compounds read low 0.973 | locus YBR021W, strain FUR4, active compounds read low 1 | locus YBR023C, strain chs3, active compounds read low 1.02 | locus YBR171W, strain sec66, active compounds read low 0.993 | locus YBR229C, strain ROT2, active compounds read low 0.954 | locus YBR231C, strain swc5, active compounds read low 0.975 | locus YBR279W, strain paf1, active compounds read low 1 | locus YCL011C, strain gbp2, active compounds read low 0.954 | locus YCL016C, strain dcc1, active compounds read low 0.961 | locus YCL029C, strain bik1, active compounds read low 0.998 | locus YCL061C, strain MRC1, active compounds read low 0.964 | locus YCL069W, strain vba3, active compounds read low 0.995 | locus YCR088W, strain abp1, active compounds read low 0.985 | locus YDL005C, strain med2, active compounds read low 0.992 | locus YDL035C, strain GPR1, active compounds read low 0.959 | locus YDL040C, strain nat1, active compounds read low 0.989 | locus YDL074C, strain BRE1, active compounds read low 1.02 | locus YDL101C, strain DUN1, active compounds read low 0.99 | locus YDL185W, strain tfp1, active compounds read low 0.965 | locus YDL192W, strain arf1, active compounds read low 0.982 | locus YDR001C, strain nth1, active compounds read low 0.976 | locus YDR069C, strain doa4, active compounds read low 0.996 | locus YDR101C, strain arx1, active compounds read low 0.975 | locus YDR137W, strain rgp1, active compounds read low 0.938 | locus YDR159W, strain sac3, active compounds read low 0.985 | locus YDR162C, strain NBP2, active compounds read low 0.954 | locus YDR195W, strain ref2 0.989 | locus YDR297W, strain sur2, active compounds read low 0.986 | locus YDR318W, strain mcm21, active compounds read low 0.996 | locus YDR334W, strain swr1, active compounds read low 0.976 | locus YDR335W, strain msn5, active compounds read low 0.992 | locus YDR388W, active compounds read low 0.992 | locus YDR392W, strain spt3, active compounds read low 0.896 | locus YDR502C, strain sam2, active compounds read low 1 | locus YEL003W, strain gim4, active compounds read low 1.02 | locus YEL037C, strain rad23, active compounds read low 0.991 | locus YEL061C, strain CIN8 (second series), active compounds read low 0.989 | locus YEL061C, strain CIN8, active compounds read low 0.995 | locus YER015W, strain faa2, active compounds read low 0.979 | locus YER016W, strain bim1, active compounds read low 0.99 | locus YER110C, active compounds read low 0.992 | locus YER111C, strain swi4, active compounds read low 1 | locus YER155C, strain BEM2 (second series), active compounds read low 0.965 | locus YER155C, strain BEM2, active compounds read low 1 | locus YER167W, strain BCK2, active compounds read low 1.02 | locus YFR010W, strain ubp6, active compounds read low 0.97 | locus YGL078C, strain dbp3, active compounds read low 0.998 | locus YGL086W, strain mad1, active compounds read low 0.984 | locus YGL167C, strain pmr1, active compounds read low 1.01 | locus YGL173C, strain kem1, active compounds read low 1.01 | locus YGL227W, strain vid30, active compounds read low 0.993 | locus YGL240W, strain doc1, active compounds read low 0.996 | locus YGL248W, strain PDE1, active compounds read low 1.02 | locus YGL253W, strain hxk2, active compounds read low 1 | locus YGR135W, strain pre9, active compounds read low 1.05 | locus YGR229C, strain SMI1, active compounds read low 0.979 | locus YGR252W, strain gcn5, active compounds read low 1.05 | locus YHR013C, strain ard1, active compounds read low 0.94 | locus YHR027C, strain rpn1, active compounds read low 0.987 | locus YHR030C, strain SLT2, active compounds read low 0.988 and 1.01 | locus YHR079C, strain IRE1 (second series), active compounds read low 0.998 | locus YHR079C, strain IRE1, active compounds read low 0.992 | locus YHR094C, strain hxt1, active compounds read low 0.994 | locus YHR129C, strain ARP1, active compounds read low 0.99 | locus YHR142W, strain chs7, active compounds read low 0.993 | locus YHR200W, strain rpn10, active compounds read low 0.981 | locus YIL066C, strain RNR3, active compounds read low 0.976 | locus YIL073C, strain SPO22, active compounds read low 1.06 | locus YIL125W, strain kgd1, active compounds read low 0.986 | locus YIR030C, strain dcg1, active compounds read low 0.996 | locus YJL092W, strain hpr5, active compounds read low 0.974 | locus YJL095W, strain BCK1 (second series), active compounds read low 0.97 | locus YJL095W, strain BCK1, active compounds read low 1.06 and 0.972 | locus YJL115W, strain asf1, active compounds read low 0.968 | locus YJL129C, strain trk1, active compounds read low 0.989 | locus YJL134W, strain LCB3, active compounds read low 0.989 | locus YJL154C, strain vps35, active compounds read low 0.968 | locus YJL164C, strain tpk1, active compounds read low 0.975 | locus YJL166W, strain qcr8, active compounds read low 1.01 | locus YJL168C, strain set2, active compounds read low 0.991 | locus YJL187C, strain SWE1 (second series), active compounds read low 1.01 | locus YJL187C, strain SWE1, active compounds read low 0.984 | locus YJR043C, strain POL32, active compounds read low 0.958 | locus YJR066W, strain TOR1, active compounds read low 0.983 | locus YKL009W, strain mrt4, active compounds read low 1.03 | locus YKL068W, active compounds read low 0.986 | locus YKL085W, strain MDH1 (second series), active compounds read low 0.994 | locus YKL085W, strain MDH1, active compounds read low 0.994 | locus YKL160W, strain elf1, active compounds read low 1.02 | locus YKL190W, strain CNB1, active compounds read low 1 | locus YKR001C, strain vps1, active compounds read low 0.992 | locus YKR026C, strain gcn3, active compounds read low 0.964 | locus YKR091W, strain srl3, active compounds read low 0.962 | locus YLL001W, strain dnm1, active compounds read low 1.01 | locus YLL026W, active compounds read low 0.996 | locus YLL041C, strain sdh2, active compounds read low 1 | locus YLR027C, strain aat2, active compounds read low 0.977 | locus YLR039C, strain RIC1, active compounds read low 0.993 | locus YLR058C, strain SHM2, active compounds read low 0.986 | locus YLR102C, strain apc9, active compounds read low 0.997 | locus YLR113W, strain HOG1, active compounds read low 0.99 | locus YLR221C, strain rsa3, active compounds read low 1 | locus YLR258W, strain gsy2, active compounds read low 0.974 | locus YLR262C, strain YPT6 (second series), active compounds read low 1 | locus YLR262C, strain YPT6, active compounds read low 0.954 | locus YLR268W, strain sec22, active compounds read low 0.973 | locus YLR320W, strain mms22, active compounds read low 0.96 | locus YLR330W, strain CHS5, active compounds read low 0.988 | locus YLR342W, strain FKS1 (second series), active compounds read low 0.995 | locus YLR342W, strain FKS1, active compounds read low 0.994 | locus YLR357W, strain rsc2, active compounds read low 1.03 | locus YLR370C, strain arc18, active compounds read low 0.994 | locus YLR371W, strain rom2, active compounds read low 0.994 | locus YLR384C, strain iki3, active compounds read low 0.983 | locus YLR418C, strain cdc73, active compounds read low 1.01 | locus YML016C, strain PPZ1, active compounds read low 0.993 | locus YML032C, strain rad52, active compounds read low 0.993 | locus YML120C, strain ndi1, active compounds read low 0.989 | locus YML124C, strain tub3, active compounds read low 0.993 | locus YMR058W, strain fet3, active compounds read low 0.99 | locus YMR078C, strain ctf18, active compounds read low 0.98 | locus YMR125W, strain sto1, active compounds read low 1.02 | locus YMR129W, active compounds read low 0.968 | locus YMR205C, strain PFK2, active compounds read low 1 | locus YMR223W, strain ubp8, active compounds read low 1.03 | locus YMR231W, strain pep5, active compounds read low 0.999 | locus YMR307W, strain GAS1, active compounds read low 1 | locus YNL067W, strain RPL9B, active compounds read low 1.01 | locus YNL071W, strain lat1, active compounds read low 0.989 | locus YNL128W, strain TEP1, active compounds read low 0.996 | locus YNL183C, strain NPR1, active compounds read low 0.91 | locus YNL209W, strain ssb2, active compounds read low 0.99 | locus YNL233W, strain BNI4, active compounds read low 1.03 | locus YNL248C, strain rpa49, active compounds read low 0.977 | locus YNL250W, strain rad50, active compounds read low 1.01 | locus YNL271C, strain bni1, active compounds read low 1.01 | locus YNL298W, strain CLA4, active compounds read low 0.989 | locus YNL307C, strain MCK1, active compounds read low 0.994 | locus YNL322C, strain KRE1 (second series), active compounds read low 0.971 | locus YNL322C, strain KRE1, active compounds read low 1 | locus YNR049C, strain mso1, active compounds read low 0.981 | locus YNR052C, strain pop2, active compounds read low 0.992 | locus YOL006C, strain TOP1, active compounds read low 1.15 | locus YOL012C, strain htz1 0.969 | locus YOL147C, strain pex11, active compounds read low 1 | locus YOR001W, strain rrp6, active compounds read low 1.01 | locus YOR061W, strain CKA2, active compounds read low 0.976 | locus YOR069W, strain VPS5, active compounds read low 0.988 | locus YOR070C, strain gyp1, active compounds read low 0.995 | locus YOR080W, strain dia2, active compounds read low 0.992 | locus YOR083W, strain WHI5, active compounds read low 1.02 | locus YOR106W, strain vam3, active compounds read low 0.997 | locus YOR136W, strain idh2, active compounds read low 0.984 | locus YOR144C, strain elg1, active compounds read low 0.99 | locus YOR184W, strain ser1, active compounds read low 0.986 | locus YOR231W, strain MKK1, active compounds read low 0.971 | locus YOR265W, strain rbl2, active compounds read low 0.99 | locus YOR270C, strain vph1, active compounds read low 1.05 | locus YOR290C, strain snf2, active compounds read low 0.946 | locus YOR316C, strain cot1, active compounds read low 0.984 | locus YPL051W, strain arl3, active compounds read low 1.01 | [1] 1.01 | locus YPL078C, strain atp4, active compounds read low 0.968 | locus YPL106C, strain sse1, active compounds read low 0.963 | locus YPL240C, strain hsp82, active compounds read low 1.01 | locus YPL256C, strain CLN2, active compounds read low 1 | locus YPR119W, strain clb2, active compounds read low 0.991 | locus YPR141C, strain kar3, active compounds read low 0.992 | locus YPR163C, strain tif3, active compounds read low 0.988 | locus YPR167C, strain met16, active compounds read low 0.998 | strain wtn01, active compounds read low 0.999

CO/N=C(/C(=O)N[C@@H]1C(=O)N2C(C(=O)O)=C(CSc3nc(=O)c(O)nn3C)CSC12)c1csc(N)n1 (stereo partly specified)
inactive: locus YAL013W, strain DEP1, active compounds read low 1 | locus YAL040C, strain CLN3, active compounds read low 1 | locus YCL061C, strain MRC1 (second series), active compounds read low 1 | locus YER002W, strain NOP16, active compounds read low 1.01 | locus YGR078C, strain PAC10, active compounds read low 1.01 | locus YJR075W, strain HOC1, active compounds read low 1 | locus YNL175C, strain NOP13, active compounds read low 1.01 | locus YNL197C, strain WHI3, active compounds read low 1.01 | locus YNL224C, strain SQS1, active compounds read low 1 | locus YOR083W, strain WHI5 (second series), active compounds read low 1 | [1] 1.01
